Screens (PubChem)
Most compounds without a hit are left out; they make up all but 2.4% or so of the library.
Pf gamet viab = late stage P. falciparum gametocyte viability inhibitors, primary screen, ATP luminescence, HTS | inhibition, % at 10.9 µM | 150,000 compounds, 0.065% hits | P. falciparum stage V gametocytes, 24 h | AID 743093, 2013;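 active means inhibition above the mean plus 3 SD of compounds within the control limits, set per campaign, cut at about 38% in these data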;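 further: 0% = DMSO wells and 100% = medium only without gametocytes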
MEKK3 PB1 HTS = modulators of MEKK3-MEK5 PB1 binding, primary screen, biochemical, wildtype MEKK3, multiplex bead flow cytometry, Alexa488-MEK5; AID 1529, 2009; bead-based flow cytometry, Alexa488-MEK5 binding to MEKK3; actives lie on both sides; 0 = blocked by unlabeled MEK5, 100 = vehicle; 290,000 compounds, 1.4% hits; binding response (% of control), % at 10 µM;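 active means binding response more than 3 SD above or below the average of its plate-row segment, actives on both sides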;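 further: Alexa488 bead fluorescence after subtracting the streptavidin-only scavenger bead signal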
MEKK2 WT-MEK5 = modulators of MEK5 binding to wildtype MEKK2, primary screen, biochemical, multiplex bead flow cytometry, Alexa488-MEK5; Mitogen-activated protein kinase kinase kinase 2 (Homo sapiens), Q9Y2U5; Alexa488-MEK5 binding to MEKK2 WT; actives lie on both sides; binding response (% of control), % at 10 µM; 290,000 compounds, 1.1% hits; in the data active means binding response below about 67% or above about 130%
Arbovirus anti = antivirals against arbovirus infection, primary screen, cell-based, full library, 10K replicate subset; inhibition, % at 10 µM; 200,000 compounds, 0.37% hits; AID 1251, 2008; arbovirus infection cell-based antiviral screen; in the data active means inhibition above about 30%
MEKK2 mut-MEK5 = MEK5 binding signal on mutant MEKK2 PB1, primary screen, biochemical, multiplex bead flow cytometry, Alexa488-MEK5. Alexa488-MEK5 binding to MEKK2 mutant. percent response, % at 10 µM. 290,000 compounds, 0.35% hits. AID 1530, 2009; in the data active means percent response above about 24%, passing the limit was not always enough
Starred values were filed as active, the others as inactive; x = no result given; [ ] = remark or other dose.

SMILES	Pf gamet viab	MEKK3 PB1 HTS	MEKK2 WT-MEK5	Arbovirus anti	MEKK2 mut-MEK5
N#CC(C#N)=C(Nc1ccc(F)cc1)SCc1cccc(F)c1	4.3	3.0*[inhibitor]	4.0*[inhibitor]	-10.9	-16.0
Cc1ccccc1N1CCN(C2CCCN(C(=O)c3cnsn3)C2)CC1 (centres undefined)	x	77.0*[inhibitor]	65.0*[inhibitor]	x	-13.0
Cc1nn(-c2ccccc2)c2nc(-c3ccncc3)cc(C(=O)NCc3ccco3)c12	55.9*	102.0	108.0	-13.9	4.0
CN(C(=O)c1cccc(C(F)(F)F)c1)C1CCCc2ccccc21 (centres undefined)	x	1.0*[inhibitor]	0.0*[inhibitor]	x	-38.0
O=C(NC(=S)Nc1ccc(N2CCOCC2)cc1)c1cccc([N+](=O)[O-])c1	x	102.0	98.0	7.6	-2.0
COc1ccc(-c2nc(C3CCCCC3)no2)cc1OC	x	100.0	101.0	34.8*	2.0
O=C(/C=C/c1cccs1)Nc1nncs1	-3.3	99.0	103.0	x	1.0
COc1ccc(/C=N/NC(=O)CCc2c(C)n[nH]c2C)cc1OC	x	97.0	93.0	-2.7	-9.0
O=C1Nc2cc(C(=O)NCCCN3CCCC3)ccc2S/C1=C\c1ccccc1	x	105.0	153.0*	x	18.0
C/C(CCS(=O)(=O)c1ccccc1)=N/O	38.2*	103.0	101.0	-1.9	1.0
CC(Oc1ccccc1)C(=O)N/N=C/c1ccccn1 (centres undefined)	16.7	101.0	96.0	-3.4	-4.0
O=C(CCc1ccccc1)Nc1ccnn1C1CCN(C/C=C/c2ccccc2)CC1	x	108.0	126.0	x	27.0*
CN1CCN(C(c2ccc(Cl)cc2)c2cc(Cl)c3cccnc3c2O)CC1 (centres undefined)	x	106.0	137.0*	x	28.0*
O=C(NN1CCOCC1)c1cccc(Cl)c1	x	98.0	100.0	x	-5.0
COc1ccccc1CCc1nnc(CCC(=O)NCCCOc2cccnc2)o1	17.9	100.0	100.0	6.9	-2.0
CC1(c2ccccc2)CC(C)(C)N2C(=O)C3(C(C#N)=C(N)Oc4cc(O)ccc43)c3cccc1c32 (centres undefined)	x	101.0	88.0	-36.9	-4.0
COc1ccc(/C=C2/Sc3ccc(C(=O)NCCN4CCCCCC4)cc3NC2=O)cc1	x	111.0	281.0*	x	71.0*
COc1ccc(/C=C2\Sc3ccc(C(=O)NCCCN4CCCC4)cc3N(C)C2=O)cc1OC	x	107.0	202.0*	x	35.0*
CS(=O)(=O)Nc1cccc(C2=NN(S(C)(=O)=O)C(c3ccc4c(c3)OCO4)C2)c1 (centres undefined)	x	111.0	26.0*	-8.2	29.0
CCCc1ncc(CN2CCCC(C(=O)Nc3ccc(-c4cccc(OC)c4)cc3)C2)cn1 (centres undefined)	x	96.0	101.0	x	2.0
CCN(Cc1ccccc1)C(=O)c1cc(S(=O)(=O)N2CCOCC2)cn1C	x	105.0	101.0	x	-2.0
CC1CN(S(=O)(=O)c2ccc(F)cc2)C(C)N1C(=O)N1CCOCC1 (centres undefined)	x	97.0	100.0	x	1.0
COc1cccc(CN(C(=O)c2cc3ccccc3oc2=O)C2CCS(=O)(=O)C2)c1 (centres undefined)	x	100.0	98.0	x	4.0
O=C(Cn1cnc(S(=O)(=O)N2CCCC2)c1)Nc1ccc(OC(F)(F)F)cc1	x	102.0	101.0	x	-1.0
COc1ccc(/C=N/NC(=O)Cn2cnc3c2c(=O)n(C)c(=O)n3C)cc1	-5.0	103.0	103.0	x	4.0
CC(=O)NCCn1c(C)cc2ccccc21	x	101.0	106.0	-5.4	5.0
O=C1Nc2cc(C(=O)NCCCN3CCOCC3)ccc2S/C1=C/c1cccc(Cl)c1	x	102.0	147.0*	x	16.0
CC(C)c1nnc(NC(=O)C2CCCN2C(=O)Nc2ccccc2[N+](=O)[O-])s1 (centres undefined)	-11.6	107.0	105.0	10.3	-2.0
CN(C)Cc1c(O)c(Cl)cc2c3c(c(=O)oc12)CCCC3	x	102.0	101.0	32.5*	17.0
